# Results taken from PubChem BioAssay AID1851 (National Center for Advancing Translational Sciences (NCATS), 2009).
# Several values for one entry are separate records, joined by “and”; a condition that tells them apart may be missing. Equal entries are not always repeated. Screen size: about 16,000 compounds; about 5,800 (36%) were called active. About 23% were inconclusive and are not listed. This is one part of the list. Unmarked numbers belong to inactive results. The call rests on the fitted dose curve; in most records, active means well fitted curve in the direction sought with a large enough effect; inconclusive means small, poorly fitted or top-dose-only effect, or effect the other way; inactive means no such curve, though single readings can be large or run the other way.
# Target: Cytochrome P450 2C19 (Homo sapiens) (UniProt P33261)
# Sequence (P33261 whole entry, looked up): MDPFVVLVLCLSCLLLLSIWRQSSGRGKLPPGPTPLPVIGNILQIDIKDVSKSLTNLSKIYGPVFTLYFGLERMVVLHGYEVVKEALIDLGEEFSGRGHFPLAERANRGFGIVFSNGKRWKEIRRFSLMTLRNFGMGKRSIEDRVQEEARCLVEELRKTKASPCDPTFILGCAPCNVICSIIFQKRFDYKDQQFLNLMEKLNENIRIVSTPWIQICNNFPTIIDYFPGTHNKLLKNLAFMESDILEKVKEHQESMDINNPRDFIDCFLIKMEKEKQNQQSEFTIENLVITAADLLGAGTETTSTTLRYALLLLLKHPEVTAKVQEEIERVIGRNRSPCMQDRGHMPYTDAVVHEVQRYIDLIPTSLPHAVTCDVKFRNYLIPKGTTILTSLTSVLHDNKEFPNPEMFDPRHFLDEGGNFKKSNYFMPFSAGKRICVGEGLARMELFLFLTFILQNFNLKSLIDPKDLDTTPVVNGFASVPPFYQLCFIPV
# Assay: Cytochrome panel assay with activity outcomes
# Settings: recombinant CYP, pro-luciferin dealkylation, luminescence, p450-cyp2c19; series mostly up to 57.1 µM; activity, negative = inhibition: at the top concentration
# On the % scale 0 is the no-effect control and ±100 the full control effect.
Compound,"activity, negative = inhibition",AC50
O=c1cc(CO)oc(CN2CCCC2)c1O,-9.57%,–
CCCCCc1nnc(NC(=O)C(=O)OCC)s1,-25.8%,–
c1ccc2sc(SCN(C3CCCCC3)C3CCCCC3)nc2c1,-38.6% [at 11.4 µM],–
O=C(CCNC(=O)Cn1ccc2ccccc2c1=O)NCCCN1CCN(c2ccc(F)cc2)CC1,-10.9%,–
COC(=O)CN(c1ccc(OC)cc1)S(=O)(=O)c1c(C)noc1C,–,5.01 µM (active)
C=C1C(=O)O[C@@H]2[C@H]3O[C@]3(C)CCC=C(C)CC[C@@H]12,-30%,–
Cc1cc(C)c(S(=O)(=O)N2CCCCC2)c(C)c1N(C)S(=O)(=O)c1ccccc1,–,2.51 µM (active)
Cc1ccnc(N)c1,-27.7%,–
CC(=O)Nc1ccc(C(=O)NNC(=O)CCc2ccccc2)cc1,–,inactive
O=C(NC1CCCCC1)c1sc(=S)n2c1[nH]c(=O)c1ccccc12,–,4.47 µM (active)
COc1cc2cc3c4cc(OC)c(OC)cc4cc[n+]3c(C)c2cc1OC,44.3% [at 25.6 µM],–
CCOc1cc(NC(=S)NCC2CCCO2)c(OCC)cc1NC(=O)c1cccc(C)c1 (stereo not drawn),–,11.2 µM (active)
COc1ccc(Oc2ncc3nc(-c4cccs4)c(=O)n(-c4ccccc4)c3n2)cc1,-13.1%,–
Cc1ccc(NC(=S)/C(=C(\[O-])c2ccc(C)c([N+](=O)[O-])c2)[n+]2ccccc2)cc1C,–,7.94 µM (active)
CCOC(=O)CCCc1c[nH]c2ccccc12,–,5.01 µM (active)
CCOc1ccc(-c2nn(-c3ccccc3)cc2/C=C(\C#N)S(=O)(=O)c2ccccc2)cc1C,-13.4%,–
CCn1c(SCc2nc3ccccc3[nH]2)nnc1-c1ccc(OC)cc1,–,2.51 µM (active)
CCNc1ncc2nc(-c3cn(C)c4ccccc34)c(=O)n(CCC#N)c2n1,-6.26%,–
O=[N+]([O-])c1cc(Cl)cc2c1nc(NCCO)c1ccccc12,-34.6% [at 11.4 µM],–
C=CCc1cc(C=O)cc(OC)c1OCc1ccc(Cl)cc1,–,0.794 µM (active)
CC1(C)SC(=S)N(NC(=O)Nc2ccccc2)C1N(O)C(=O)Nc1ccccc1 (stereo not drawn),–,14.1 µM (active)
N[C@@H](C(=O)O)c1ccc(P(=O)(O)O)cc1,–,15.8 µM (active)
O=C(CC(=O)c1ccncc1)c1ccccc1,–,0.398 µM (active)
CN1CCN(c2ncnc3ccc(-c4ccccc4C#N)cc23)CC1,-12.2%,–

Compound,"activity, negative = inhibition",AC50
COc1ccc(-n2c(=O)c(C)nc3cnc(N(C)C)nc32)cc1,9.33%,–
CCOC(=O)CSc1nnc(CSc2nc3sc4c(c3c(=O)[nH]2)CCCC4)n1-c1ccccc1,–,2.51 µM (active)
Nc1ncnc2c1ncn2[C@H]1O[C@@H](C(=O)O)[C@@H](O)[C@H]1O,-9.53% [at 11.4 µM],–
C/C(=N/S(=O)(=O)c1ccc(Cl)c(Cl)c1)OCC(C)(C)C,58.8% [at 11.4 µM],–
O=c1[nH]c(=O)n([C@@H]2C[C@H](O)[C@H](CO)O2)cc1C(F)(F)F,-2.44% [at 25.6 µM],–
N#Cc1c(-c2ccc3c(c2)OCO3)ccn2nc(-c3cccc(C(F)(F)F)c3)nc12,–,2.51 µM (active)
CC(CO)(CO)N=Cc1cc(I)cc(I)c1O,-13.1% [at 11.4 µM],–
CCC(C)NC(=O)Cn1cnc2sc(C)cc2c1=O (stereo not drawn),–,inactive
c1ccc2c(Nc3ccncc3)nc(-c3ccoc3)nc2c1,–,20 µM (active)
COc1ccc(Nc2ncc(C(=O)N3CCN(Cc4ccccc4)CC3)c3ccccc23)cc1,–,2 µM (active)
O=[N+]([O-])c1cc(C(F)(F)F)ccc1NCCCCNS(=O)(=O)c1ccc2ccccc2c1,–,1.78 µM (active)
O=C(N/N=C(\c1ccccc1)c1cccnc1)C(O)(c1ccccc1)c1ccccc1,–,inactive
CCCC[C@@H]1C[C@H]1C(NC(=O)c1ccccc1)c1ccccc1 (stereo partly drawn),–,0.398 µM (active)
COC(=O)N/N=C\C=C\c1ccc2c(c1)OCO2,-7.72%,–
COC(=O)C1CCN(c2cc(=O)n(C3CCCCC3)c(=O)[nH]2)CC1,–,3.98 µM (active)
CC(=O)[C@H]1CC[C@H]2[C@@H]3C=CC4=CC(=O)CC[C@@]4(C)[C@H]3CC[C@]12C,–,1 µM (active)
N#C/C(=C/N1CCOCC1)c1ccccc1,–,4.47 µM (active)
CCn1c(N2CCN(C(=O)Nc3ccc(F)cc3)CC2)nc2ccccc21,–,31.6 µM (active)
C[C@H]1CN(CCO)CCN1c1ccccc1,34.1% [at 11.4 µM],–
O=c1cnc2cnc(N3CCOCC3)nc2n1C1CC1,-17.2%,–
c1ccc(CSCCc2ccncc2)cc1,–,0.1 µM (active)
Nc1nc(NCCc2ccc(O)cc2)nc2nc(-c3ccco3)nn12,-37.2%,–
CC(=O)c1c(C(C)=O)c(C)n(NC(=O)c2ccccc2Cl)c1C,-23.6%,–
Cn1c2c(c(=O)n(C)c1=O)[C@@H]1c3c(ccc4ccccc34)OC[C@@H]1CO2,–,14.1 µM (active)

Compound,"activity, negative = inhibition",AC50
CN1CCC(n2[nH]c(-c3ccccc3)c(Cc3ccccc3)c2=O)CC1,-29.5% [at 11.4 µM],–
C[C@@H](c1ccccc1)N1C(=O)[C@H]2[C@H]3[C@H](O)[C@H](O)C/C(=N/OC[C@@H](O)COCc4ccco4)[C@H]3CC[C@@H]2C1=O,-25% [at 11.4 µM],–
CCNc1ncc2nc(-c3cc(F)cc(F)c3)c(=O)n(-c3ccc(OC)cc3)c2n1,-5.14%,–
O=C(C1CCCN(S(=O)(=O)c2cccc3nsnc23)C1)N1CC=C(c2ccccc2)CC1 (stereo not drawn),–,2.51 µM (active)
CC(C)CCn1nnnc1C(c1ccc(F)cc1)N1CCN(C(=O)c2ccco2)CC1 (stereo not drawn),–,4.47 µM (active)
Cc1nc2cccc([N+](=O)[O-])c2n1CCCN(C)C,37.8% [at 11.4 µM],–
Cc1nc2cnc(Nc3ccccc3)nc2n(Cc2cccs2)c1=O,-26.1%,–
COC(=O)C1CSC(C(=O)OC)N1C(=O)Nc1ccccc1 (stereo not drawn),–,10 µM (active)
COc1ccccc1NC(=O)COC(=O)c1ccc(S(=O)(=O)NCc2ccco2)cc1,–,5.01 µM (active)
COc1ccc(/C=N/NC(=O)c2ccn[nH]2)cc1COc1ccc(Cl)cc1,–,2 µM (active)
O=C(O)C12CC3(C(=O)O)CC(C(=O)O)(CC(C(=O)O)(C1)C3=O)C2=O,-11.5% [at 11.4 µM],–
Cc1ccc(S(=O)(=O)N[C@H]2COC(=O)CC=C[C@@H](C)[C@H]3C=C[C@H](O)[C@@H](COC(=O)CC=C[C@H]2C)O3)cc1,14.2% [at 11.4 µM] and 5.29% [at 11.4 µM],–
Cn1cccc1C(=O)N1CCC2(CCCN(Cc3ccccc3)C2)CC1,-28%,–
Clc1ccccc1-c1ccc2ncnc(NCCN3CCOCC3)c2c1,-26.1%,–
CC(NC(=O)Cn1cnc([N+](=O)[O-])n1)c1ccccc1 (stereo not drawn),–,39.8 µM (active)
Cc1nc2cnc(N3CCN(C)CC3)nc2n(C)c1=O,6.26%,–
Cc1ccc(NC(=O)Cn2nc([N+](=O)[O-])c(Br)c2C)cc1C,–,5.62 µM (active)
CN(C)c1ccccc1CN1CCCN(Cc2ccccc2N(C)C)C1c1ccncc1,-28.5% [at 11.4 µM],–
O=c1c(-c2cccc(Cl)c2)nc2cncnc2n1Cc1ccccc1Cl,–,5.01 µM (active)
CCCOc1ccccc1C1CC(=O)NC(C)=C1C(=O)OCC(C)C (stereo not drawn),–,1.41 µM (active)
N#Cc1cccc(-c2nc3cnc(N4CCOCC4)nc3n(C[C@H]3CCCO3)c2=O)c1,–,inactive
Cc1ccccc1/C=C1\OC(=O)c2ccccc21,–,7.94 µM (active)
CCOc1cc(C2CC(=O)c3c(ccc4ccccc34)N2)ccc1O (stereo not drawn),–,5.01 µM (active)
CCSc1nc2sc3c(c2c(=O)[nH]1)CC(C)(CC)OC3 (stereo not drawn),-6.25%,–

Compound,"activity, negative = inhibition",AC50
c1ccc(Nc2ncnc3ccc(-c4ccoc4)cc23)cc1,–,2 µM (active)
CC(=O)N1CCC[C@@]2(CCN(Cc3nccs3)C2)C1,-16.1%,–
CCc1cc2c(nc1CC)CCN(CC/C(C)=N/O[C@@H](C)c1cc(-c3c(C)cc(C)cc3C)no1)C2,-42.9% [at 11.4 µM],–
O=C(O)c1cccc(C(=O)O)c1S(=O)Cc1ccccc1 (stereo not drawn),41.5% [at 11.4 µM],–
Cn1c(SCC(=O)N/N=C/C=C\c2ccco2)nc2ccccc21,–,14.1 µM (active)
CCN1CCN(c2cc(=O)n(-c3cc(Cl)ccc3C)c(=O)[nH]2)CC1,-12%,–
O=C(N1CCOCC1)N1CCN(c2ccccc2)CC1,–,14.1 µM (active)
CC(C)[C@]1(Cl)CC[C@@H]2[C@]3(C)CCC[C@@](C)(C(=O)O)[C@H]3C[C@H](Cl)[C@@]2(Cl)[C@H]1Cl,-28.4% [at 11.4 µM],–
Cc1ccc2nc(NC(=O)COC(=O)c3ccc(Br)o3)sc2c1,–,8.91 µM (active)
COc1ncc2nc(C)c(=O)n(CCc3ccccc3)c2n1,–,25.1 µM (active)
CN(c1ccccc1)c1nc(-n2ccnc2)nc(-n2ccnc2)n1,–,1.78 µM (active)
COc1cccc(C2=NOC(C(=O)NCc3ccccc3)C2)c1 (stereo not drawn),–,3.98 µM (active)
C=CCOc1cccc(/C=N/NC(=O)C(=O)NCc2ccco2)c1,18.1%,–
Cn1cccc1C(=O)N1CCC2(CC1)CCN(c1ccccc1)CC2,-18.5%,–
O=C(O)CCCSc1ccccc1,31.6% [at 11.4 µM],–
COc1cnc(-c2ccccc2)nc1Oc1cccc(C)c1,–,7.94 µM (active)
O=c1c2ccccc2c(-c2ccccc2)nn1-c1ccc(Cl)c(Cl)c1,–,2.51 µM (active)
CN(C)/C(CN1CCN(C=O)CC1)=C1\N=C(c2ccccc2)OC1=O,-17%,–
N[C@@H](CC1=CS(=O)(=O)c2ccc(Cl)cc21)C(=O)O,-36.6% [at 11.4 µM],–
COc1ccc(-c2ccc(=O)n(CC(=O)Nc3nnc(C(C)C)s3)n2)cc1OC,-29.9%,–
c1ccc(-c2nnc(SCc3nc4ccccc4[nH]3)n2Cc2ccco2)cc1,–,2.51 µM (active)
